12-LOX inh = ALOX12 (human) lipoxygenase inhibition. actives 1.1% (n = 580,000). P18054. Potency, µM (doses to about 108 µM), without a hit: at the highest dose activity change, negative = inhibition, most hits filed as inhibitors. AID 1671190. purified 12hLO, xylenol orange hydroperoxide absorbance; active means well fitted inhibition curve with a large enough effect; inconclusive means small, poorly fitted or top-dose-only effect, or another doubt; inactive means no such curve, though single readings can be large or run the other way; further: potency means the concentration at half of the fitted maximal effect; on the % scale 0 is the no-effect control and ±100 the full control effect
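Purified human 12hLO (150 nM final) in 25 mM Hepes, 0.01% Triton X-100, pH 7.0 was preincubated 15 min at room temperature with compound. Then 40 uM arachidonic acid was added, 30 min. Hydroperoxide was read by Fe-XO absorbance ratio 573/405 nm.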
ClpP mod = qHTS Assay for Activators of ClpP. ATP-dependent Clp protease proteolytic subunit (Bacillus subtilis (strain 168)), P80244. purified B. subtilis ClpP, FRET peptide cleavage, 20 min. Potency, µM (series often up to 57.5 µM), without a hit: at the highest dose activity change, negative = active. actives 1.9% (n = 340,000). AID 651965, 2013; active means well fitted falling curve with a large enough effect; inconclusive means small, poorly fitted or top-dose-only effect; inactive means no such curve, though single readings can be large or run the other way; further: potency means the concentration at half of the fitted maximal effect; the source files actives as falling curves though it sought activators and does not explain the sign; nearly all actives have a fitted effect of over 65% in size
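Purified B. subtilis ClpP, 10 microg/mL final in Tris/HCl pH8 with KCl, BSA, glycerol and Tween-20, cleaved an Abz/nitrotyrosine-quenched decapeptide. Fluorescence (ex 320, em 430) was read at 0 and 20 min at room temperature. Delta was normalized to 5.8 microM ADEP and DMSO/no-enzyme controls.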
hERG WT inh = inhibitors of human wildtype KCNH2 potassium channel | AID 720551 | U2OS, BacMam KCNH2, thallium flux FluxOr; active compounds read low | Q12809 | actives 0.37% (n = 340,000) | activity change, % at 1.84 µM;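 active means maximum activity change below -70%; inconclusive means maximum activity change between -70% and -50%; inactive means maximum activity change above -50%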; further: on the % scale 0 is the no-effect control and ±100 the full control effect
Target sequence (Q12809 whole entry, looked up): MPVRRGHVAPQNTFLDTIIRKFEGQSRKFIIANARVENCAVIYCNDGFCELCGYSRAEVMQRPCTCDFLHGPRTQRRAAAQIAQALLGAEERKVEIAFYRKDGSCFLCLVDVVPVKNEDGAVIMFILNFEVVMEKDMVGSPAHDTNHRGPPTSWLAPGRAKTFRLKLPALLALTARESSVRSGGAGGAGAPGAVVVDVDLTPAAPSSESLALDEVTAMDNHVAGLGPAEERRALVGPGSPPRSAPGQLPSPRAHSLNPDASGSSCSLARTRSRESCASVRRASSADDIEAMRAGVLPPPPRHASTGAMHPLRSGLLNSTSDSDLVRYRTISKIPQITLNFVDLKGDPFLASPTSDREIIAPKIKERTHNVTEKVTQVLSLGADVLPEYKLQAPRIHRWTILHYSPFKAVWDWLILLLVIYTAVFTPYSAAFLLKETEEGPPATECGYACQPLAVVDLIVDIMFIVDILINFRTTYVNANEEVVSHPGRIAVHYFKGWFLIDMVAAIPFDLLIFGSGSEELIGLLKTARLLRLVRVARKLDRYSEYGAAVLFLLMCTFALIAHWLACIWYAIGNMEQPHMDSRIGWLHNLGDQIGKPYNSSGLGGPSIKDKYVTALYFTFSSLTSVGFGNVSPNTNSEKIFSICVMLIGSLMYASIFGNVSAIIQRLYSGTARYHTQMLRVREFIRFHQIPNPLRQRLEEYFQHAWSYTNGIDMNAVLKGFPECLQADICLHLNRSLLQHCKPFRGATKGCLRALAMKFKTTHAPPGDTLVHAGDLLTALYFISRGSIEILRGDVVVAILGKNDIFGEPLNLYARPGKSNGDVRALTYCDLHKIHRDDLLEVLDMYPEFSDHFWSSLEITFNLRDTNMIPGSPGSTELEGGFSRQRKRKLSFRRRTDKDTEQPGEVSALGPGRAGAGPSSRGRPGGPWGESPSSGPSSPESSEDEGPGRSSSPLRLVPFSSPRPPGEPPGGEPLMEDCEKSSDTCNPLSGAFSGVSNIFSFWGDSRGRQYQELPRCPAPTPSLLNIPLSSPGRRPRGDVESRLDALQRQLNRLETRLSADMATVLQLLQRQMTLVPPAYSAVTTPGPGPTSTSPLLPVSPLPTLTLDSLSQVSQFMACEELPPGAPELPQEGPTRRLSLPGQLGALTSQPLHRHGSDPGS
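U2OS cells transduced with wild-type KCNH2 virus are loaded with FluxOr dye for 45 min, and thallium flux is measured in kinetic reads before and after stimulation buffer. Rate constants are normalized to DMSO controls.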
KCNH2 3.1 inh = blocks the human KCNH2 3.1 channel isoform. U2OS KCNH2 3.1, thallium flux FluxOr; active compounds read low. activity change, % (tested at about 1.8 µM). actives 0.95% (n = 340,000);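 active means maximum activity change below -70%; inconclusive means maximum activity change from -70% to -50%; inactive means maximum activity change above -50%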;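 further: thallium influx rate constant from kinetic fluorescence after stimulation buffer; on the % scale 0 is the no-effect control and ±100 the full control effect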
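Channel expression came from 3.1 mutant virus (1.77 x 10^8 /mL) applied to suspended U2OS cells for 4 h. Flux was tracked with FluxOr dye plus Red40 quencher, and kinetic rate constants normalized to controls.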
BCR signal inh = chronic active BCR signaling inhibition | ABC-DLBCL IkBa-CBG/CBR reporter, luminescence ratio, 4 h | Potency, µM (series often up to 46.1 µM), without a hit: top-dose activity change, negative = inhibition, usual class: inhibitors | actives 0.05% (n = 340,000) | AID 493014; active means well fitted inhibition curve with a large enough effect in the signal ratio, with a control signal flat, not every such curve was filed as active; inconclusive means small, poorly fitted or top-dose-only effect, or effect the other way, or a change in a side signal; the % refers to the signal ratio;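 further: potency means the concentration at half of the fitted maximal effect; plate controls were basal doxycycline-induced cells for no effect and cells given 10 µM MG132 for full effect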
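Compounds up to 46 uM were incubated four hours with TMD8 cells whose green CBG68 luciferase is fused to IkappaBalpha; red CBR luminescence normalised the signal, and concentration-effect curves were fitted to fusion, red and ratio data.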
LDHA block = inhibitors of human lactate dehydrogenase A. purified LDHA, NADH/diaphorase-resazurin fluorescence; active compounds read low. activity change, % (values are at about 110 or 230 µM). actives 0.15% (n = 480,000); in the data active means activity change below about -30%; inconclusive means mostly about -25% to -30%;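 further: plate controls were DMSO wells for no effect and wells without enzyme for full effect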
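LDH5 2 nM; NADH 0.06 mM, pyruvate 0.2 mM; 200 mM Tris pH 7.4, EDTA, Tween-20; 5 min RT. Detection: diaphorase 0.133 mg/mL + resazurin 37 µM, fluorescence ex540/em590 at 0 and 20 min; normalized to enzyme-free and DMSO wells.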
Starred values were filed as active, the others as inactive; u = inconclusive; x = no result shown; [ ] = remark or other dose. A selection: hits, their analogues and other compounds. The true share with any hit is near 3%.

SMILES | 12-LOX inh | ClpP mod | hERG WT inh | KCNH2 3.1 inh | BCR signal inh | LDHA block
CCN1CCN(c2ccc(S(=O)(=O)N3CCOCC3)cc2NC(=O)c2ccc(OCC(C)C)cc2)CC1 | 83.3% | 1.8% | -0.8 | -11.4 | x | -5.2
CC(C)Oc1ccc(OCCCN2CCCCCC2)cc1 | 0.447µM* | -1.8% | 12.2 | -36.7 | -6.0% | -14.2
COc1ccc2cc(C3CC(c4ccco4)=NN3S(C)(=O)=O)c(Cl)nc2c1 (centres undefined) | 35.5µM* | x | -21.4 | -2.2 | -6.8% | 1.1
N#CC(CCc1ccc([N+](=O)[O-])cc1)(CCc1ccc([N+](=O)[O-])cc1)C(N)=O | -14.3% | x | -92.9* | -129.1* | x | 17.3
COC(=O)[C@@H]1Cc2ncn(C)c2CN1S(=O)(=O)c1cccs1 | -3.9%[176 µM] | x | x | x | x | x
C/C(=N\NC(=O)c1nc2ccccn2c1C)c1cccc([N+](=O)[O-])c1 | 0.0% | 17.8µM* | 5.0 | -3.1 | 0.0% | -13.8
O=C(NCc1ccccc1)c1nn(-c2ccccc2)nc1CO | -15.4% | 31.6µM* | x | x | x | 1.5
O=C(Cn1nc(-c2ccccc2Cl)ccc1=O)Nc1ccc(Br)cc1 | 0.5% | x | -3.4 | 4.1 | u | -6.8
COc1cccc(CC(=O)N2CCC3(CC2)NC(=O)N(c2cccc(Cl)c2)N3)c1 | 1.41µM* | x | x | x | x | x
CC1Oc2ccc(NC(=O)CC(C)(C)C)cc2CN(Cc2ccccc2F)C1=O (centres undefined) | 19.5% | x | x | x | x | x
O=C(Nc1ccc(Cc2ccncc2)cc1)Nc1ccc(Cc2ccncc2)cc1 | 26.2% | x | x | x | x | -3.1
CCc1sc(C(=O)OC(C)C(=O)Nc2cc(C)no2)cc1C (centres undefined) | -4.7% | x | x | x | x | -1.6
CN(C)CCNC(C(=O)Nc1cccc(C(F)(F)F)c1)c1ccccc1 (centres undefined) | -10.4% | 1.5% | 19.4 | -34.9 | 0.2% | -37.3*
Fc1ccc(C2=CC(c3ccc(Br)o3)n3ncnc3N2)cc1 (centres undefined) | x | 31.6µM* | -22.7 | -18.2 | -3.4% | -1.1
CC(C)c1ccc(S(=O)(=O)c2nnn3c2nc(NCCc2ccccc2)c2sccc23)cc1 | -0.5% | 25.1µM* | x | x | x | -10.0
COc1cc(OC)c(C2Nc3c(C)cccc3-c3cc(C)nn32)cc1OC (centres undefined) | -7.1% | u | x | x | x | -0.8
CCc1ccccc1N(CC)C(=O)c1cc2c(s1)-c1ccccc1SC2 | u | 14.1µM* | x | x | x | 7.0
Cc1ccc(C(=O)NC2CC3CCCC(C2)N3Cc2ccccc2)cc1 (centres undefined) | -2.8% | -1.1% | 18.4 | -4.1 | 0.0% | -4.0
CCOc1ccccc1NC(=O)CCc1c(C)nc2c3cccnc3nn2c1C | -18.1% | 28.2µM* | x | x | x | -9.3
CCOC(=O)C1=C(C)NC2=C(C(=O)CCC2)C1c1cccnc1 (centres undefined) | 9.3% | u | -10.1 | -2.7 | u | -3.0
O=C(NCc1ccccn1)c1coc(=O)c(Br)c1 | 78.6% | 15.8µM* | -2.7 | -12.8 | u | -0.4
CCCC(CC)Sc1nc2c([nH]1)c(=S)n(C)c(=O)n2C (centres undefined) | u | -6.8% | -92.4* | -14.0 | x | 3.2
CCN(CC)Cc1c(O)ccc2c(=O)c(-c3ccccc3)coc12 | u | 4.3% | -3.1 | -6.6 | 10.5% | 1.5
CN(CCNC(=O)c1c[nH]c2c1ccc1ccccc12)CCNC(=O)c1c[nH]c2c1ccc1ccccc12 | u | 28.2µM* | 8.9 | -13.2 | x | -0.6
O=C(Nc1c(-c2ccccc2)nc2ccccn12)c1cccc(F)c1 | 14.6% | x | 8.3 | 5.4 | -0.3% | -31.1*
SMILES | 12-LOX inh | ClpP mod | hERG WT inh | KCNH2 3.1 inh | BCR signal inh | LDHA block
CCCCCCCCc1ccc(/C(C=[N+](C)C)=C/N(C)C)cc1 | u | x | x | x | x | 1.4
CSc1ccc(/C=C/C(=O)c2cc(C)sc2C)cc1 | -2.3% | x | x | x | x | -0.1
O=C(Nc1c(-c2ccccc2)nc2ccccn12)c1ccccc1 | 7.6% | 0.5% | 5.2 | 3.1 | 4.2% | -6.4
COc1ccc2c(c1)OC[C@H]1[C@H]2N2C(=O)CN(Cc3ccc(F)cc3)C(=O)[C@@]2(C)[C@H]1c1ccccc1 | 7.8% | -1.0% | 3.2 | -8.4 | u | -1.8
Cc1cc2oc(=O)cc(CN3CCN(CCc4ccccn4)CC3)c2cc1C | -34.3% | x | x | x | x | 0.0
O=c1[nH]c2ccc(S(=O)(=O)N3CCN(Cc4ccccc4)CC3)cc2[nH]c1=O | -26.8% | 28.2µM* | -0.9 | 4.5 | -0.7% | -4.2
C[C@]1(CO)[C@H]2Cc3sc(NC(=O)c4ccnc(Cl)c4)nc3[C@@H](CC(=O)NCc3ccco3)[C@]2(C)CC[C@H]1O | -6.2% | x | x | x | x | x
O=C(CSc1nnc(-c2cccc(Br)c2)o1)NCC1CCCO1 (centres undefined) | -4.8% | 0.9% | -218.5* | -174.1* | x | -0.8
CN(C)CCCOC(=O)c1ccc(C(C)(C)C)cc1 | 0.0% | x | x | x | x | 4.4
CC(C)CN1C(=O)c2ccc(NC(=O)c3ccco3)cc2C1=O | 0.3% | x | -0.7 | -10.5 | 10.4% | -3.1
Oc1ccccc1/C=N/Nc1ccccc1 | 31.6µM* | x | 12.7 | x | 1.8% | 6.7
CCOC(=O)Cn1nc(/C=C/c2ccc(C(C)C)cc2)ccc1=O | 3.5% | 28.2µM* | 7.2 | -38.6 | u | 2.9
O=C(NCCN1CCOCC1)C1Cn2cccc2C(=O)N1Cc1ccccc1 (centres undefined) | 43.1% | x | x | x | x | x
S=C(NCc1ccccc1)N/N=C/c1c2ccccc2c(Cl)c2ccccc12 | 17.8µM* | x | x | x | x | -2.3
CC(C)OC(=O)c1ccn[nH]1 | -46.7% | x | x | x | x | 0.7
Cn1c(SCc2ccc(Br)cc2F)nnc1-c1cnccn1 | -6.5% | x | x | x | x | -7.3
Cc1cc2n(n1)C(c1ccc(N(C)C)cc1)Nc1ccccc1-2 (centres undefined) | 201.2% | -26.6% | -3.8 | 9.5 | 10.4% | 17.2
CC1(C)CCCN(C(=O)c2coc(=O)c(Br)c2)C1 | u | 25.1µM* | 0.3 | -5.6 | u | -12.9
O=C(NCC1CCCO1)c1ccccc1 (centres undefined) | 0.7% | -2.3% | 6.1 | 3.6 | x | -14.7
COc1ccc(-c2ccc(=O)n(Cc3cccc([N+](=O)[O-])c3)n2)cc1 | -14.8% | -0.8% | 1.7 | -22.1 | u | -6.5
O=c1c(Cl)c(O)c2cccc3c4ccccc4n1c23 | -31.5% | 14.1µM* | 2.1 | 0.1 | 11.6% | -15.8
CCNC(=O)/C(C#N)=C/c1c(N2CC(C)OC(C)C2)nc2ccccn2c1=O (centres undefined) | u | -15.6% | -17.3 | 9.2 | 2.6% | 4.7
COc1cc(CN(C(=O)c2ccc3c(c2)OCC(=O)N3)C2CC2)ccc1OC(F)F | u | x | x | x | x | 8.4

Screening data deposited in PubChem by National Center for Advancing Translational Sciences (NCATS).
